# Rows were chosen to be rich in hits. Some 11% of all compounds tested hit in one or more screens of this group.
# G9a block: inhibitors of human histone lysine methyltransferase G9a. 350,000 compounds, 8.8% hits. Potency, µM (top dose mostly 102 µM), without a hit: at the highest dose activity, negative = inhibition, actives largely listed as inhibitors. G9a H3K9 monomethylation, AlphaScreen, 2 h. Q96KQ7; note: % is set by controls: 0 for no effect and ±100 for the full control effect; nearly all actives have a fitted effect of over 75% in size
#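 Compounds were preincubated with 20 nM G9a for 15 min, after which biotinylated H3K9 peptide (500 nM) and SAM (20 uM) started a 2 h room-temperature reaction. Monomethylated product was quantified by antibody-based AlphaScreen chemiluminescence.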
# BAZ2B block: inhibitors of human BAZ2B bromodomain; AlphaScreen BAZ2B-H3K14Ac peptide displacement; Potency, µM (titrated, usually from 114 µM), for the others: top-dose activity change, negative = inhibition, actives largely listed as inhibitors; 360,000 compounds, 4.4% hits; AID 504333; note: % is set by controls: 0 for no effect and ±100 for the full control effect; nearly all actives have a fitted effect of over 60% in size
# Target sequence (Q9UIF8 whole entry, looked up): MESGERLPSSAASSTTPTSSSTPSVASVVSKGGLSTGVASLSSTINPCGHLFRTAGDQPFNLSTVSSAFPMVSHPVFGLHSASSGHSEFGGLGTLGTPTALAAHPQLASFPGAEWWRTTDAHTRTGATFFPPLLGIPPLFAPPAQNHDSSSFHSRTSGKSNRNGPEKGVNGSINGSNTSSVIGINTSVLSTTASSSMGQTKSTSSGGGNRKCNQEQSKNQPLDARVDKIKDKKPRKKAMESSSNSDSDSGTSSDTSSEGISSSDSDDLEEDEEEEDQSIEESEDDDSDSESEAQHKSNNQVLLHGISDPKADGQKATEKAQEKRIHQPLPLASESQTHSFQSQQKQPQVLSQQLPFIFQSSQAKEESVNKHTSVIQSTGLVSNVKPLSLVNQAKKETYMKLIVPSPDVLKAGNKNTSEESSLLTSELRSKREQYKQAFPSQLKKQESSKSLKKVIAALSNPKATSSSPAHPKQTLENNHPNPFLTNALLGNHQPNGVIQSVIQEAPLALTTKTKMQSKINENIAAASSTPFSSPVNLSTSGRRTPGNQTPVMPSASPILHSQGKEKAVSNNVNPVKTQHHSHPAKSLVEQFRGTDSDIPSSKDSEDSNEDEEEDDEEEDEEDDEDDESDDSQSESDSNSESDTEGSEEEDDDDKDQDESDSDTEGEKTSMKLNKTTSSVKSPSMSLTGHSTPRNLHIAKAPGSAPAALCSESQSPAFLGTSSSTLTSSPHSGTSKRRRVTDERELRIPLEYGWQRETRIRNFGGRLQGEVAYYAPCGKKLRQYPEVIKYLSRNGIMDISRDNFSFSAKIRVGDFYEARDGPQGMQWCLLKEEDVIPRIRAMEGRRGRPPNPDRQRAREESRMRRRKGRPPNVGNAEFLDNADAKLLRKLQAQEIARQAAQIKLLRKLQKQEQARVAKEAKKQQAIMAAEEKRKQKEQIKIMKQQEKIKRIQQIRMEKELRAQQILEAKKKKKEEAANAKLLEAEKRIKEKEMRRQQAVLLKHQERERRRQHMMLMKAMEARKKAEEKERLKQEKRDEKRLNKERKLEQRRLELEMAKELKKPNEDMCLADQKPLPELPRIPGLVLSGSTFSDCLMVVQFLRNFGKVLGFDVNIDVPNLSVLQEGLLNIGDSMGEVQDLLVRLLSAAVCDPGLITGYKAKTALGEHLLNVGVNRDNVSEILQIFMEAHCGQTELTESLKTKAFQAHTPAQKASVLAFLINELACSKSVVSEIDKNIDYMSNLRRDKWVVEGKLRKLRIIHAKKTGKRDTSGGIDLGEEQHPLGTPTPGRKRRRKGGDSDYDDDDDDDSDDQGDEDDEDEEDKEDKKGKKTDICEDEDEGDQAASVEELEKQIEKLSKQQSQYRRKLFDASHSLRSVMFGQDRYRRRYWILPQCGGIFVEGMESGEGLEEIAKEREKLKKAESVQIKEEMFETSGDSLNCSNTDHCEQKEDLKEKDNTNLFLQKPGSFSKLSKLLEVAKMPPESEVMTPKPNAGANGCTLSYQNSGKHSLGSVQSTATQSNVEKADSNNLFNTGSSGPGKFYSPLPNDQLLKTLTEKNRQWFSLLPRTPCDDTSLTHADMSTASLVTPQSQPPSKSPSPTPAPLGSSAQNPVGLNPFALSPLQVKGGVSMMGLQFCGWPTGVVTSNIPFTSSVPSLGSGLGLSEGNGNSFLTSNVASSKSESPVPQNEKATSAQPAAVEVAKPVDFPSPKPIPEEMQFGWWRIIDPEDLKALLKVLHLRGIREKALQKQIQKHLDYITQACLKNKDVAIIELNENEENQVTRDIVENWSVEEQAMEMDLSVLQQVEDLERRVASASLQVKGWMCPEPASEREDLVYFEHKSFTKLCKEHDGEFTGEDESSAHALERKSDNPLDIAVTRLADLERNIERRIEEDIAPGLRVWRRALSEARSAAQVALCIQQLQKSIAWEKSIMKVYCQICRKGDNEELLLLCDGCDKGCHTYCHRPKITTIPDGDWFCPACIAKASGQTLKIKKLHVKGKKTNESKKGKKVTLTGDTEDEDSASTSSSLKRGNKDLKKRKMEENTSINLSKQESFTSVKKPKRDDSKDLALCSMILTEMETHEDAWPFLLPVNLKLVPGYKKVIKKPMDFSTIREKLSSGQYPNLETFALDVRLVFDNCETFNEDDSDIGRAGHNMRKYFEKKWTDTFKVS
#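 Protein-peptide AlphaScreen: BAZ2B 50 nM, b-H3K14Ac 50 nM, 1x PBS pH 7.4 + 0.01% Tween-20. Preincubation 30 min RT; cpd 30 min RT (top 110 uM); beads 20 min RT, light-protected.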
# JMJD2A Tudor inh: JMJD2A Tudor domain (human) inhibition. AlphaScreen JMJD2A-Tudor / H3K4me3 peptide binding. Potency, µM (titrated, usually from 114 µM), for the others: at the top dose activity change, negative = inhibition, actives largely listed as inhibitors. AID 504339. O75164. 390,000 compounds, 4.4% hits; note: % is set by controls: 0 for no effect and ±100 for the full control effect; nearly all actives have a fitted effect of over 50% in size
# VDR inh: blocks the human vitamin D receptor. P11473. VDR-SRC2-3 peptide fluorescence polarization, 2 h. Potency, µM, without a hit: max response, negative = inhibition, most hits filed as inhibitors. 400,000 compounds, 0.93% hits. AID 504847; note: % is set by controls: 0 for no effect and ±100 for the full control effect
#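 Inhibition of the VDR/SRC2-3 peptide interaction is quantified by fluorescence polarization. Compounds (23 nl, pintool) incubate with the reagents for 2 hours at ambient room temperature.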
# HP1b chromo inh: blocks HP1-beta chromodomain binding to methylated histone tails. AlphaScreen HP1-beta / biotin-H3K9me3 peptide binding. Potency, µM (top dose mostly 114 µM), for inactives: top-dose activity change, negative = inhibition, most hits filed as inhibitors. 390,000 compounds, 0.56% hits. AID 540317; note: nearly all actives have a fitted effect of over 70% in size
#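 AlphaScreen: HP1-beta (50 nM) preformed 30 min with biotin-H3(1-18)K9me3 peptide (50 nM) in PBS pH 7.4, 0.01% Tween-20. Compound added for 30 min at RT, then streptavidin donor/nickel chelate acceptor beads (10 ug/mL) for 30 min.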
# PLK1 PBD inh: PLK1 (human) polo-box domain binding inhibition; P53350; Plk1 PBD binding of FITC phosphopeptide, fluorescence polarization; Potency, µM, for the others: max response, negative = inhibition, usual class: inhibitors; 360,000 compounds, 2.8% hits; AID 720504; note: series mostly up to about 57 µM; % is set by controls: 0 for no effect and ±100 for the full control effect; nearly all actives have a fitted effect of over 65% in size
# An asterisk follows results filed as active; ? = inconclusive; / = not tested or not shown; ! = not active in a repeat; [ ] = another dose, or the depositor's remark. Calls come from the whole dose curve; as a rule, active = well fitted curve in the direction sought with a large enough effect; inconclusive = small, poorly fitted or top-dose-only effect, or another doubt; inactive = no such curve, though single readings can be large; an effect the other way counts as inactive or inconclusive. Potency is the fitted concentration of half-maximal effect.
SMILES,G9a block,BAZ2B block,JMJD2A Tudor inh,VDR inh,HP1b chromo inh,PLK1 PBD inh
CCOC(=O)c1ccc(Nc2c(-c3ccc(OC)cc3)nc3nc[nH]n23)cc1,?,?,?,5.9%,-1.6%,/
COC(=O)C1=C(C)N(Cc2ccccc2)C(=NCC(C)C)N[C@H]1c1ccc(Br)cc1,-4.8%[12.7 µM],?,/,/,/,/
OCCCc1nc2n(n1)C(c1cccs1)C=C(c1ccccc1)N2 (stereo unspecified),39.8µM*,-33.2%,/,/,/,/
C[N+]12CCCC[C@@H]1CCC(=C(c1cccs1)c1cccs1)C2 (stereo partly specified),-29.3%[12.7 µM],/,/,-5.7%,/,/
C/C(=N\NC(=O)c1cc2ccccc2cc1O)c1ccccn1,/,10µM*,17.8µM*,-18.2%,19.9%[57 µM],?
Cc1ccc(-n2c(-c3cc(-c4ccco4)[nH]n3)n[nH]c2=S)c(Br)c1,5.62µM*,?,-22.9%,2.8%,-2.8%,-7.4%
CC(=O)N1CCN(CC(=O)c2ccc(Br)cc2)CC1,2µM*,-3.5%,-12.0%,?,61.1%,-5.6%
CCOc1ccc(N/C(=C(/C(Cl)=C(Cl)Cl)[N+](=O)[O-])n2cncn2)cc1,25.1µM*,8.91µM*,/,/,/,/
CC(OC(=O)c1cccc(-n2cnnn2)c1)C(=O)Nc1ccccc1F (stereo unspecified),50.1µM*,4.4%,-5.5%,-0.2%,17.0%,-2.3%
Cc1nc(SCc2ccc(Cl)c(Cl)c2)n[nH]1,15.5%,1.3%,-10.0%,-9.7%,34.3%,-4.5%
Nc1nc(N2CCN(C/C=C/c3ccccc3)CC2)nc2ccccc12,?,-36.8%,-15.8%[11.4 µM],1.0%,26.0%,26.7µM*
Cc1nn(-c2ccccc2)c(C)c1/C=N/N1CCN(Cc2ccccc2)CC1,16.8µM*,/,/,1.3%,/,/
O=C(/C=C/c1ccc2c(c1)OCO2)c1ccccn1,?,?,-33.8%,79.4µM*,15.7%,-2.6%
CCS(=O)(=O)c1ccc2oc(SCC(=O)Nc3ccc(OC)c(OC)c3)nc2c1,-11.9%,-4.2%,-1.9%[57.1 µM],-15.2%,44.2%,-8.3%
C[n+]1cc[nH]c1SCC(=O)c1ccccc1,50.1µM*,-30.5%,-29.6%,-10.4%,0.0%,-22.0%
N=C1/C(=C\c2ccc(Br)o2)C(=O)N=C2SC(CC(=O)N3CCCCC3)=NN12,44.7µM*,?,-31.3%,4.2%,17.3%,-12.2%
OC(COc1ccc2c(c1)OCO2)CN1CCCCC1 (stereo unspecified),-2.2%,-9.1%,8.6%,8.4%,25.0%,3.6%
COC(=O)C1=C(C)N(Cc2ccccc2)C(=NCCc2ccccn2)N[C@H]1c1cccc(C(F)(F)F)c1,/,?,?,-6.7%,11.9%,-12.1%
Cc1ccc(-c2nc(NC(=O)CSc3cc(C)c4ccccc4n3)ns2)cc1,35.5µM*,10µM*!,?,1.5%,-14.3%,?
COc1ccccc1-c1nccc(NCc2cccs2)n1,-1.0%[0.501 µM],/,/,?,/,/
COCCn1c(SCc2ccc(F)cc2)nc2c1c(=O)[nH]c(=O)n2C,/,2.7%,-7.4%,?,?,10.6µM*
O=c1c(-c2ccco2)[n+]([O-])c2ccccc2n1OCc1ccccc1[N+](=O)[O-],35.5µM*,-32.9%,2.8%,10.9%,27.6%,-23.2%
COc1cccc(/C=C/C(=O)OCC(=O)NCCC2=CCCCC2)c1,-1.9%,-28.5%,8.91µM*,?,21.0%,8.44µM*
Cc1ccc(N=Nc2ccc(O)c(P(=O)(c3ccccc3)c3ccccc3)c2)cc1,?,?,11.2µM*,-8.6%,-19.0%,?
COc1ccc2[nH]c(C)c(CCN(Cc3cccs3)C(=S)Nc3ccc(F)cc3)c2c1,?,?,?,-13.3%,?,-17.8%
SMILES,G9a block,BAZ2B block,JMJD2A Tudor inh,VDR inh,HP1b chromo inh,PLK1 PBD inh
COC(=O)[C@]1(C)N[C@H](CN(C)C(=O)C2CCCCC2)[C@@H]2C(=O)N(C)C(=O)[C@@H]21,/,/,-19.9%,17.9%,9.3%,-3.9%
Cc1cc(C)c(C)c(S(=O)(=O)N2C(=S)NC(=O)C2C(C)C)c1C (stereo unspecified),?,-1.4%,-26.2%,-11.4%,?,26.7µM*
Cc1ccc2nc(SCC(=O)c3cc(C)n(C)c3C)[nH]c2c1,-19.0%,-37.4%,-19.8%,-5.0%,-15.0%,-3.3%
CCC(=O)CN(Cc1cc(OC)ccc1OC)S(=O)(=O)c1ccccc1Br,/,/,-25.2%,-15.4%,22.8%,-6.8%
Cc1ccc(C=C2C=C(c3ccccc3)OC2=O)cc1,/,/,/,/,/,-8.0%
Cc1ccc(S(=O)(=O)NC(=O)CSc2nc3ccccc3s2)cc1,50.1µM*,-0.8%,-16.5%,-20.4%,25.3%,?
Cc1ccn2c(NCc3ccco3)c(-c3ccccc3)nc2c1,/,/,?,4.1%,22.5%,/
O=c1cc(CN2CCCCCCC2)c2ccccc2o1,/,/,/,/,/,-4.1%
O=C(CCCN1C(=O)S/C(=C\C=C\c2ccccc2)C1=O)Nc1ccc(C(=O)O)cc1,?,56.2µM*,-18.7%,?,0.6%,?
CCc1cc(-c2n[nH]c(C)c2-c2nc3ccccc3n2C)c(O)c(CN2CCN(C)CC2)c1O,44.7µM*,?,?,-3.2%,-21.6%,-10.5%
CN(CCCNC(=O)c1ccc(N2CCCC2=O)cc1)c1ccccc1,10µM*,-33.7%,?,2.2%,10.6%,-4.0%
NC(N)=N/N=C/c1cc([N+](=O)[O-])ccc1O,0.6%,-4.0%,-16.9%,-21.4%,20.9%,-5.6%
O=C(N=C1c2ccccc2CN1c1ccc(F)c(Cl)c1)c1cccnc1Cl,?,3.0%,/,/,/,/
CCN(CC)CCOc1c(Br)ccc2c1sc1nc3n(c(=O)c12)CCC3,50.1µM*,-8.8%,-16.2%,-10.3%,23.1%,-7.0%
O=C(CCCC(=O)N(c1cccc(F)c1)C(C(=O)NC1CCCC1)c1ccc(O)cc1)Nc1ccccn1 (stereo unspecified),-26.4%,-16.3%,79.4µM*,?,3.0%,?
O=C1c2ccccc2C(=O)N1CC#CCN1CCN(C2CCCCC2)CC1,20µM*,?,?,-10.5%,14.5%,-1.8%
COC(=O)c1ccc(CN2CCN(CC(C)C)C(CCO)C2)cc1 (stereo unspecified),/,-7.0%,-10.9%,-13.0%,22.6%,-1.2%
Cc1cc(C)n(-c2nc(NCC(C)O)c3c4c(sc3n2)COC(C)(C)C4)n1 (stereo unspecified),/,-3.7%,-20.4%,5.2%,20.3%,-10.3%
C#CCOCCOCCOCCNc1nc(N2CCN(C(=O)[C@H](Cc3cc4ccccc4[nH]3)n3cc([C@@H](N)C(C)CC)nn3)CC2)nc(N2CCN(C(=O)[C@H](Cc3cc4ccccc4[nH]3)n3cc([C@@H](N)CC(C)C)nn3)CC2)n1 (stereo partly specified),?,35.5µM*,/,/,/,/
CCOc1ccc(CCN2C(=O)C(=O)N([C@@H](CC(C)C)CN3CCC[C@H]3CN3C(=O)C(=O)NC[C@@H]3CC(C)C)C[C@@H]2Cc2ccc(O)cc2)cc1,/,/,/,/,/,-14.5%
Cc1nn(CC(=O)Nc2ccccc2)c(=O)c2ccccc12,2.5%[59 µM],10.1%,-9.3%,4.1%,9.5%,1.7%

# Source: PubChem BioAssay (National Center for Advancing Translational Sciences (NCATS))
